A short description of assay [1]: qHTS assay to identify small molecule antagonists of the androgen receptor (AR) signaling pathway - cell viability counter screen (AID 743033; also: nearly all actives have a fitted effect of over 45% in size; also: potency is read from the fitted curve at half-maximal effect).
Assay [2] in a line: qHTS assay to identify small molecule antagonists of the thyroid receptor (TR) signaling pathway - cell viability counter screen (AID 743064). Also: nearly all actives have a fitted effect of over 50% in size. Also: potency is read from the fitted curve at half-maximal effect. The gist of the method: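 GH3.TRE-Luc rat pituitary cells dosed after 4 hr plating, co-stimulated with T3 at 1 nM final, incubated 23.5 h at 37 C. Viability measured in the same wells by CellTiter-Fluor fluorescence after 30 min further at 37 C.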

Assay [3] has as its system thyroid hormone receptor (rat, GH3 cells). In words: qHTS assay to identify small molecule agonists of the thyroid receptor (TR) signaling pathway (AID 743066; calls by dose curve).
Assay [4] can be described thus: qHTS assay for identifying genotoxic compounds that show differential cytotoxicity against isogenic chicken DT40 cell lines with known DNA damage response pathways - wild type cell line (AID 743012). Also: potency is read from the fitted curve at half-maximal effect; nearly all actives have a fitted effect of over 60% in size. The procedure, abridged:
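Cells (DT40 wild type, 300/well) are treated with DMSO-dissolved compounds after a ~0.5 h pre-incubation and kept 40 h at 37 C/5% CO2. Viability is then measured by CellTiter-Glo luminescence following 30 min at room temperature.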

Assay [5] can be described thus: qHTS assay for identifying genotoxic compounds that show differential cytotoxicity against isogenic chicken DT40 cell lines with known DNA damage response pathways - Rev3 mutant cell line (AID 743014). Also: nearly all actives have a fitted effect of over 55% in size. Also: potency is read from the fitted curve at half-maximal effect.
The target of assay [6] is Androgen receptor (Homo sapiens) (UniProt P10275). In words: qHTS assay to identify small molecule agonists of the androgen receptor (AR) signaling pathway using the MDA cell line (AID 743040; also: nearly all actives have a fitted effect of over 20% in size). The procedure, abridged: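 Human breast carcinoma MDA-kb2 reporter cells (MMTV-luc, AR/GR elements) were treated for 16 h at 37C in 0% CO2 following a 5 h settling period. Signal was quantified by ONE-Glo luminescence.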
Sequence of Androgen receptor (Homo sapiens) (P10275 whole entry, looked up): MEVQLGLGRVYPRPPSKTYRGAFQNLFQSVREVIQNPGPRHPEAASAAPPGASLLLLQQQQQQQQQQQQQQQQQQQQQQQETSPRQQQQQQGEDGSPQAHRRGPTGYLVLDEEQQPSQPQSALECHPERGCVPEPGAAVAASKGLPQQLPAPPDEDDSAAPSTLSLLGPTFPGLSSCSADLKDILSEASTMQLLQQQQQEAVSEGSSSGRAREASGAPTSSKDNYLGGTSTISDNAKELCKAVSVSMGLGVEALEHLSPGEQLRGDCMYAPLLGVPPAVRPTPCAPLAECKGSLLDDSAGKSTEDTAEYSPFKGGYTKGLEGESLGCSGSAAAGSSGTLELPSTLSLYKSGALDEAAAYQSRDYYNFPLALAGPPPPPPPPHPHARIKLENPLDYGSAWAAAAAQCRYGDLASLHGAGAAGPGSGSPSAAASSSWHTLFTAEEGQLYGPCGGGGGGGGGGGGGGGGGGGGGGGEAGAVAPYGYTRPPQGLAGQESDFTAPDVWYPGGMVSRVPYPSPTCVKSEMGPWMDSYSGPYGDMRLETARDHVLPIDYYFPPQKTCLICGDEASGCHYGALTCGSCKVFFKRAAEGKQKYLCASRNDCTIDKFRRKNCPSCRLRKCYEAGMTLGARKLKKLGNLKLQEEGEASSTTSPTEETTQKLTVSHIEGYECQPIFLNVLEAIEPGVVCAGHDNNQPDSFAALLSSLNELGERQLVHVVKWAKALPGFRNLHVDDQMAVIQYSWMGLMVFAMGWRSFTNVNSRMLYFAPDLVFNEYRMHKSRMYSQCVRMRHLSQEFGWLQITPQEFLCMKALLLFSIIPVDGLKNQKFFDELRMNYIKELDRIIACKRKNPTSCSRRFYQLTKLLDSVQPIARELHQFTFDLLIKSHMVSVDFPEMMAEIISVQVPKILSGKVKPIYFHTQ

The nature of assay [7]: qHTS assay to identify small molecule antagonists of the androgen receptor (AR) signaling pathway using the MDA cell line - cell viability counter screen (AID 743041; also: nearly all actives have a fitted effect of over 45% in size; also: potency is read from the fitted curve at half-maximal effect). The procedure, abridged: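 Same-well cytotoxicity was assessed by CellTiter-Fluor in MDA-kb2 AR-luc cells after 16 h of compound treatment under R1881 agonism.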
In assay [8] the target is Androgen receptor (Homo sapiens) (UniProt P10275). In words: qHTS assay to identify small molecule antagonists of the androgen receptor (AR) signaling pathway using the MDA cell line (AID 743042; also: nearly all actives have a fitted effect of over 55% in size; also: potency is read from the fitted curve at half-maximal effect). The gist of the method: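 MDA-kb2 breast carcinoma cells carrying MMTV-luciferase (AR/GR responsive) were co-treated with compounds and the agonist R1881 for 16 h at 37C. Inhibition read as ONE-Glo luminescence; CellTiter-Fluor fluorescence measured in parallel for cytotoxicity.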

The nature of assay [9]: qHTS assay to identify small molecule antagonists of the thyroid receptor (TR) signaling pathway (AID 743065). Also: nearly all actives have a fitted effect of over 55% in size. Also: potency is read from the fitted curve at half-maximal effect. The procedure, abridged: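 GH3.TRE-Luc rat pituitary cells (two TREs driving luciferase) were dosed with compound, then stimulated with 1 nM T3 (final) for 23.5 h at 37 C. ONE-Glo luminescence was the read-out, with CellTiter-Fluor fluorescence as the cytotoxicity counter-screen.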

Assay [10] concerns the target Estrogen receptor (Homo sapiens) (UniProt P03372). In words: qHTS assay to identify small molecule agonists of the estrogen receptor alpha (ER-alpha) signaling pathway (AID 743075; calls by dose curve;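 also: HEK293 GripTite cells with ER-alpha and UAS-driven beta-lactamase reporter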). To be noted: HEK293 ER-alpha-UAS-bla, beta-lactamase FRET ratio, 18 h; activation: at 70.1 µM (top of the series).
The nature of assay [11]: qHTS assay to identify small molecule antagonists of the estrogen receptor alpha (ER-alpha) signaling pathway using the BG1 cell line (AID 743080; calls by dose curve;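 also: BG1 cells stimulated with 17beta-estradiol alongside compound; nearly all actives have a fitted effect of over 25% in size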; also: potency is read from the fitted curve at half-maximal effect). The procedure, abridged:
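Endogenous full-length ER-alpha in BG1-Luc-4E2 cells drives a stably integrated 4×ERE luciferase gene; compounds were tested against 17beta-estradiol over 21.5 h, with luminescence and multiplexed viability fluorescence recorded.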

The nature of assay [12]: qHTS assay to identify small molecule antagonists of the estrogen receptor alpha (ER-alpha) signaling pathway using the BG1 cell line - cell viability counter screen (AID 743081).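 Also: compound given together with 17beta-estradiol as the ER stimulus; nearly all actives have a fitted effect of over 45% in size.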 Also: potency is read from the fitted curve at half-maximal effect.
In assay [13] the target is Aromatase (Homo sapiens) (UniProt P11511). Briefly: qHTS assay to identify aromatase inhibitors (AID 743083). Also: nearly all actives have a fitted effect of over 55% in size. Also: potency is read from the fitted curve at half-maximal effect.
Sequence of Aromatase (Homo sapiens) (P11511 whole entry, looked up): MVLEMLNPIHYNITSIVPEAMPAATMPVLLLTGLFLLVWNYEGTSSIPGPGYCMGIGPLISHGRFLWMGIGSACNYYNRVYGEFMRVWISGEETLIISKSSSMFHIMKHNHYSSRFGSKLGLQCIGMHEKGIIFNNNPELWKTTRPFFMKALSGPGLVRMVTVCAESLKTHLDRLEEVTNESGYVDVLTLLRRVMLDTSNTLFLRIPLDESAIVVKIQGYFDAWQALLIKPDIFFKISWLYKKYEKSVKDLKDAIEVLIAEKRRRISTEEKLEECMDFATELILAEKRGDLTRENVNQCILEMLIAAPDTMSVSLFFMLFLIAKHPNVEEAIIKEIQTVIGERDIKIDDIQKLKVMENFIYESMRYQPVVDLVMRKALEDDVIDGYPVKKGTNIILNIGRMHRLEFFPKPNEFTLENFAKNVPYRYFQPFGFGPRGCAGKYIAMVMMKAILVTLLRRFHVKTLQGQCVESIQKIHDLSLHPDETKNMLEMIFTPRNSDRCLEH
Assay [14] can be described thus: qHTS assay for identifying genotoxic compounds that show differential cytotoxicity against isogenic chicken DT40 cell lines with known DNA damage response pathways - Rad54/Ku70 mutant cell line (AID 743015). Also: nearly all actives have a fitted effect of over 60% in size. Also: potency is read from the fitted curve at half-maximal effect.
Assay [15] can be described thus: qHTS assay to identify small molecule antagonists of the estrogen receptor alpha (ER-alpha) signaling pathway - cell viability counter screen (AID 743074; calls by dose curve;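 also: HEK293 cells carrying ER-alpha-UAS-bla reporter stimulated with 17beta-estradiol; nearly all actives have a fitted effect of over 45% in size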; also: potency is read from the fitted curve at half-maximal effect).
Assay [16] addresses Estrogen receptor (Homo sapiens) (UniProt P03372). In words: qHTS assay to identify small molecule antagonists of the estrogen receptor alpha (ER-alpha) signaling pathway (AID 743069; active = well fitted curve in the direction sought with a large enough effect in the signal ratio in the repeat runs, not every such curve was filed as active; inconclusive = weak or mixed curves, or effect the other way; inactive = no such curve, though single readings can be large or run the other way; the % refers to the signal ratio; also: potency is read from the fitted curve at half-maximal effect). The procedure, abridged: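 Reporter cells (ER-alpha-bla, HEK293 background) are conditioned overnight in stripped-serum medium (2% charcoal-stripped FBS). Compound and 17beta-estradiol exposure runs 18 hr at 37C, 5% CO2.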

The target of assay [17] is Androgen receptor (Homo sapiens) (UniProt P10275). Briefly: qHTS assay to identify small molecule antagonists of the androgen receptor (AR) signaling pathway (AID 743035; active = well fitted inhibition curve with a large enough effect in the signal ratio in the repeat runs, not every such curve was filed as active; inconclusive = weak or mixed curves, or effect the other way; inactive = no such curve, though single readings can be large or run the other way; the % refers to the signal ratio; also: potency is read from the fitted curve at half-maximal effect). The procedure, abridged: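 Antagonism is scored as loss of R1881-driven beta-lactamase reporter expression in HEK293 cells carrying the reporter under a UAS element, after 16 h co-treatment at 37C and a 2 h room-temperature FRET substrate read.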

Assay [18] deals with Estrogen receptor (Homo sapiens) (UniProt P03372). Briefly: qHTS assay to identify small molecule agonists of the estrogen receptor alpha (ER-alpha) signaling pathway using the BG1 cell line (AID 743079). Also: potency is read from the fitted curve at half-maximal effect; nearly all actives have a fitted effect of over 20% in size. The settings on record: BG1Luc4E2 cells, ERE-luciferase agonist, 22 h.
Sequence of Estrogen receptor (Homo sapiens) (P03372 whole entry, looked up): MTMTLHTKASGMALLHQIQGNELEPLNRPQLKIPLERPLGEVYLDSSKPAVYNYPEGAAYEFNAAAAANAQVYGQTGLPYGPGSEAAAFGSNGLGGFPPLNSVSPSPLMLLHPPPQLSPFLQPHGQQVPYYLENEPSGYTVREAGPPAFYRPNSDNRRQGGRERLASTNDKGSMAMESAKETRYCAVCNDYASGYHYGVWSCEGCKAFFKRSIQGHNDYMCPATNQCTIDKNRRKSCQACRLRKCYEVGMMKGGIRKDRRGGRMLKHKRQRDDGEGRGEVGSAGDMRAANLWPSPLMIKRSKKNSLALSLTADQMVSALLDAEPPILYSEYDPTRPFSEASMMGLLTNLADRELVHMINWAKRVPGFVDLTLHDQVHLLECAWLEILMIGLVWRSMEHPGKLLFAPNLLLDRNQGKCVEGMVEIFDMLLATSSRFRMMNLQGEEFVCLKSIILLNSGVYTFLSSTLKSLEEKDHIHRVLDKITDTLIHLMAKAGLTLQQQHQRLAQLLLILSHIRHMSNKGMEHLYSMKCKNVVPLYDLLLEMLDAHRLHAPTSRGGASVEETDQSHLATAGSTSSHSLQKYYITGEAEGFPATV

Values joined by “and” are separate entries in the source; they are usually repeats but may differ in a detail not shown here. Equal entries are not always repeated. Some structures have more than one record in an assay (separate samples or runs), and their calls can disagree. Active and inactive are the calls of the source. Unless noted, calls follow the shape of the dose curve; as a rule, active = well fitted curve in the direction sought with a large enough effect in the repeat runs; inconclusive = weak or mixed curves; inactive = no such curve, though single readings can be large; an effect the other way counts as inactive or inconclusive.

Consider twelve compounds from PubChem BioAssay (Tox21).

For the compound `CCCCC(CC)COC(=O)c1ccccc1C(=O)O` (stereo not drawn), the Potency result in [1], in assay [2] and in assay [3] was “inactive” throughout.

Consider `Oc1cccc(-c2c3nc(c(-c4cccc(O)c4)c4ccc([nH]4)c(-c4cccc(O)c4)c4nc(c(-c5cccc(O)c5)c5ccc2[nH]5)CC4)C=C3)c1`, for which the Potency in [4] is 29.8 µM (active); in assay [5] it was 29.8 µM (active); in assay [1], “inactive and 23.9 µM (active)”; in assay [7] it was 23.7 µM (active); in assay [2] it was 11.9 µM (active) and 10.6 µM (active); in [9] it was 8.41 µM (active) and 7.5 µM (active). The Potency in assay [12] was 9.44 µM (active) and 11.9 µM (active); in assay [13], “inactive and 26.6 µM (active)”. The Potency entry in assay [6], in assay [8], in assay [10] and in [11] was “inactive” each time.

For the compound `CCCCCCC[N+](CC)(CC)CCCCc1ccc(Cl)cc1`, the Potency is 1.01 µM (active) in assay [4]; 1.43 µM (active) in [5]; 1.27 µM (active) in assay [14]; 12.7 µM (active) in assay [9]; 8.11 µM (active) in assay [15]. Also, the Potency entry in assay [1], in [2], in [3], in [10] and in assay [12] was “inactive” each time.

Take `O=C(O)c1c(Cl)cccc1Cl`: the Potency entry in assay [5], in [14], in assay [1], in [7], in assay [2] and in [9] was “inactive” in each case. The Potency result in [3], in assay [15], in [12] and in [13] was “inactive” in each case.

As to `CCc1cc(Cc2cc(CC)c(N)c(CC)c2)cc(CC)c1N`, the Potency in assay [4] was 61.1 µM (active); in assay [5] it was 61.1 µM (active); in assay [2] it was 68.6 µM (active); in assay [9], 48.6 µM (active); in [16], 38.9 µM [inconclusive] (active); in [11], 61.1 µM (active). Also, the Potency entry in [7], in assay [10] and in [12] was “inactive” each time.

In the case of `Oc1c(Cl)cc(Cl)c2cccnc12`, the Potency in assay [4] was 3.76 µM (active); in [5], 3.76 µM (active); in assay [14], 4.22 µM (active); in [7], 11.1 µM (active); in [2] it was 9.44 µM (active); in [9], 6.68 µM (active). For the same compound, the Potency in assay [11] was 21.1 µM (active); in [13], 11.9 µM (active). For the same compound, the Potency entry in assay [1] and in assay [12] was “inactive” in each case.

Regarding `N=C1C=CC(=C(c2ccc(N)cc2)c2ccc(N)cc2)C=C1`, the Potency was 9.69 µM (active) in assay [4]; 6.86 µM (active) in assay [5]; 7.7 µM (active) in assay [14]; 15.5 µM (active) in assay [1]; 2.19 µM (active) in assay [17]; 15.4 µM (active) in assay [7]. The Potency in assay [8] is 2.43 µM (active); in assay [2] it was 9.69 µM (active); in assay [15] it was 1.38 µM (active); in [12], 13.7 µM (active); in assay [13], 4.86 µM (active). In addition, the Potency result in assay [6] was “inactive”.

Take `O=C(Nc1cccc(C(F)(F)F)c1)c1cc(Br)cc(Br)c1O`: the Potency in assay [4] is 5.31 µM (active) and 6.11 µM (active); in [5], 5.96 µM (active) and 7.7 µM (active); in [14], 6.68 µM (active) and 4.86 µM (active); in [1], 4.25 µM (active) and 4.36 µM (active); in assay [7], 11.9 µM (active) and 10.9 µM (active); in assay [2] it was 5.96 µM (active) and 2.43 µM (active). Further, the Potency in assay [9] is 2.98 µM (active) and 1.09 µM (active); in assay [15], 1.34 µM (active) and 977 nM (active); in [13], 11.9 µM (active) and 4.86 µM (active). In addition, the Potency entry in [10] is “inactive”.

For the compound `CN(C)C(=O)C1(N2CCCCC2)CCN(CC[C@@]2(c3ccc(Cl)c(Cl)c3)CN(C(=O)c3ccccc3)CCO2)CC1`, the Potency in assay [4] was 7.19 µM (active); in assay [5], 8.07 µM (active); in [14], 5.71 µM (active); in assay [1], 16.2 µM (active); in assay [7], 50.9 µM (active); in assay [8], 28.6 µM (active). Moreover, the Potency in [2] is 5.09 µM (active); in assay [9] it was 4.54 µM (active); in [15] it was 51.3 µM (active); in assay [12] it was 64.1 µM (active); in [13], 40.4 µM (active). In addition, in assay [6], the Potency result was “inactive”.

For the compound `O=C1C=CC(=O)N1c1ccc(Cc2ccc(N3C(=O)C=CC3=O)cc2)cc1`, the Potency in [4] is 0.969 µM (active); in assay [5], 1.22 µM (active); in assay [14], 1.54 µM (active); in assay [1], 17.4 µM (active); in assay [7], 54.5 µM (active); in assay [2], 10.9 µM (active). In addition, the Potency in [9] is 8.63 µM (active); in [15], 21.9 µM (active); in assay [13] it was 9.69 µM (active). The Potency result in [3] and in [12] was “inactive” in each case.

Regarding `Nc1ccc2c3c(cccc13)-c1ccccc1-2`, the Potency was 61.8 µM (active) in [4]; 27.6 µM (active) in assay [5]; 55 µM (active) in assay [14]; 43.7 µM (active) in [9]; 8.72 µM (active) in [18]. Also, the Potency result in assay [6], in assay [8] and in [3] was “inactive” throughout.

Consider `CC(C)OC(=O)c1cc2c(OCC(O)CNC(C)(C)C)cccc2[nH]1` (stereo not drawn), for which the Potency in assay [14] was 26.6 µM (active); in [2] it was 13.3 µM (active); in assay [9], 21.1 µM (active). For the same compound, the Potency result in assay [17], in assay [6], in assay [7], in assay [8], in assay [3] and in [15] was “inactive” in each case. Besides, the Potency entry in assay [12] and in [13] was “inactive” throughout.
